The panel holds about 79,000 compounds, 15% with a hit somewhere; the sample as a whole holds those more often. The source made the active and inactive calls. Cut-off read from the data, not from the text of the source: active = growth inhibition above about 70%; inactive = the rest.
Experiment: NCI Yeast Anticancer Drug Screen. Data for the mec2-1 strain (AID 157)
Conditions: S. cerevisiae mec2-1 strain, at 50.0 µM, hits give high values
Summary of the method: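 Using mec2-1 yeast: add compound, measure growth, express inhibition versus vehicle-treated cultures.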
With `CCCN(Cc1ccccc1)CC(O)c1ccc(Cl)cc1` (stereo not given) the growth inhibition was 3.5% (inactive).
In the case of `COC[C@@H](N=Cc1ccc(OC)cc1)C(C)C`, the growth inhibition is reported as -19.4% (inactive).
In the case of `Cc1c(C(=O)CC2OC(=O)C(Cl)=C2Cl)c2ccccc2n1C(=O)Nc1ccc(Cl)cc1` (stereo not given), the growth inhibition is reported as -6.75% (inactive).
For `CN(C)CCNc1ncnc2nc(-c3ccc4ccccc4c3)[nH]c12`, the growth inhibition was -20.9% (inactive).
For `CC(C)N(CC(=O)O)CC(=O)O`, the growth inhibition was -13.4% (inactive).
In the case of `C=CCOC(=O)CC`, the growth inhibition is reported as -13.2% (inactive).
For `CCC(C)(O)CCC(C)(O)CC` (stereo not given), the growth inhibition was 5.4% (inactive).
For `COc1ccc(C(=O)N=Nc2ccccc2)cc1`, the growth inhibition was 0.7% (inactive).
In the case of `COC(=O)C(C(=O)C(=O)Nc1c(Cl)cc([N+](=O)[O-])cc1Cl)c1nc2cc(C)c(C)cc2[nH]c1=O` (stereo not given), the growth inhibition is reported as 3.1% (inactive).
With `O=C1C(=O)c2ccccc2C(O)=C1CC=C(Cl)Cl` the growth inhibition was 5.5% (inactive).
In the case of `COc1cc(Cl)ccc1C`, the growth inhibition is reported as -1.75% (inactive).
With `NNC(=O)Nc1ccccc1` the growth inhibition was 5.55% (inactive).
In the case of `N#CC(c1ccccc1)C1CCCCC1` (stereo not given), the growth inhibition is reported as -20% (inactive).
In the case of `COc1cccc(C2c3cc4c(cc3OC(C)(OC)C2C)OCO4)c1` (stereo not given), the growth inhibition is reported as 22.8% (inactive).
For `CCOC(=O)N(CCCl)C(=O)C(C)C`, the growth inhibition was -39.1% (inactive).
In the case of `ClC(Cl)(Cl)C1CCC2CCCC21` (stereo not given), the growth inhibition is reported as -24.1% (inactive).
For `Fc1ccc(NC(=S)Nc2ccc(F)cc2)cc1`, the growth inhibition was -5.8% (inactive).
In the case of `O=C1/C(=C/c2ccc3c(c2)OCO3)CC/C1=C\c1ccc2c(c1)OCO2`, the growth inhibition is reported as 5.35% (inactive).
With `Cc1ccc(S(=O)(=O)N/N=C(\C(=N/OCc2ccccc2)c2ccccc2)c2ccccc2)cc1` the growth inhibition was -3.75% (inactive).
With `CCCc1nc(N)nc(C(=O)Nc2cccc(C(F)(F)F)c2)c1CC` the growth inhibition was -19.4% (inactive).
For `CCN(CC)CCOC(=O)c1noc2cc([N+](=O)[O-])ccc12`, the growth inhibition was 12.9% (inactive).
In the case of `C#CCOC(=O)C(N)CS` (stereo not given), the growth inhibition is reported as -20.3% (inactive).
With `COC(=O)c1cc(=O)[nH]c(=O)[nH]1` the growth inhibition was -12.8% (inactive).
In the case of `CC1(C)CC(=O)C(/C=N/C(N)=S)=C(O)C1`, the growth inhibition is reported as -52.1% (inactive).
With `COc1ccc(/C=C/C(=O)O)cc1OC` the growth inhibition was -12% (inactive).
For `CCC(C(=O)NC1c2ccccc2Oc2ccccc21)c1ccccc1` (stereo not given), the growth inhibition was -9.85% (inactive).
In the case of `O=C(O)C(=Cc1cccc2ccc3ccccc3c12)C(=O)O`, the growth inhibition is reported as -17.2% (inactive).
With `CCC(=O)NN(C(C)=O)c1ccccc1` the growth inhibition was -21.4% (inactive).
In the case of `COC(=O)C1CSCN1` (stereo not given), the growth inhibition is reported as -4.3% (inactive).
For `COc1cc(CNC(=O)NCCCl)cc(OC)c1OC`, the growth inhibition was 1.2% (inactive).
With `NC(=O)c1ccccc1NC(=O)C(=O)Cc1nc2ccccc2[nH]c1=O` the growth inhibition was -1.55% (inactive).
With `CCCOC(=O)/C=C(\Cl)C(=O)OCCC` the growth inhibition was 4.15% (inactive).
For `CC1(C)C2CC=C(CCO)C1C2` (stereo not given), the growth inhibition was -5.8% (inactive).
With `CC(=O)N1Cc2ncnc(N)c2C1` the growth inhibition was -8.9% (inactive).
With `CC(C)(C)NC(=O)Nc1nccs1` the growth inhibition was -7.9% (inactive).
With `CCCCCc1cc[n+](CC(=O)c2ccccc2)cc1` the growth inhibition was 0.7% (inactive).
In the case of `Cn1c(N)c(N=O)c(=O)n(C)c1=O`, the growth inhibition is reported as -18.8% (inactive).
For `O=S(=O)(O)c1cc(N=Nc2cc(S(=O)(=O)O)c3ccccc3c2O)ccc1/C=C/c1ccc(N=Nc2cc(S(=O)(=O)O)c3ccccc3c2O)cc1S(=O)(=O)O`, the growth inhibition was 36% (inactive).
With `Cc1ccc2c(ccc3ccccc32)n1` the growth inhibition was 16.8% (inactive).
With `Cc1cc(Cl)nc(Nc2ccccc2)n1` the growth inhibition was -2.5% (inactive).

Experiment: NCI Yeast Anticancer Drug Screen. Data for the sgs1 mgt1 strain (AID 161);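 note: 0% = growth of cultures given vehicle only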
Conditions: S. cerevisiae sgs1 mgt1 strain, at 50.0 µM, hits give high values
Summary of the method: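 Compounds are added to genetically altered yeast, and growth is compared with cultures given vehicle alone to give percent inhibition.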
For `CCCN(Cc1ccccc1)CC(O)c1ccc(Cl)cc1` (stereo not given), the growth inhibition was 32.2% (inactive).
With `COC[C@@H](N=Cc1ccc(OC)cc1)C(C)C` the growth inhibition was -49.6% (inactive).
With `Cc1c(C(=O)CC2OC(=O)C(Cl)=C2Cl)c2ccccc2n1C(=O)Nc1ccc(Cl)cc1` (stereo not given) the growth inhibition was 11.1% (inactive).
For `CN(C)CCNc1ncnc2nc(-c3ccc4ccccc4c3)[nH]c12`, the growth inhibition was 7.8% (inactive).
With `CC(C)N(CC(=O)O)CC(=O)O` the growth inhibition was -21.1% (inactive).
In the case of `C=CCOC(=O)CC`, the growth inhibition is reported as -13% (inactive).
For `CCC(C)(O)CCC(C)(O)CC` (stereo not given), the growth inhibition was 14.9% (inactive).
With `COc1ccc(C(=O)N=Nc2ccccc2)cc1` the growth inhibition was -6.85% (inactive).
In the case of `COC(=O)C(C(=O)C(=O)Nc1c(Cl)cc([N+](=O)[O-])cc1Cl)c1nc2cc(C)c(C)cc2[nH]c1=O` (stereo not given), the growth inhibition is reported as 20.8% (inactive).
For `O=C1C(=O)c2ccccc2C(O)=C1CC=C(Cl)Cl`, the growth inhibition was -5.6% (inactive).
For `COc1cc(Cl)ccc1C`, the growth inhibition was 5.75% (inactive).
With `NNC(=O)Nc1ccccc1` the growth inhibition was -0.5% (inactive).
For `N#CC(c1ccccc1)C1CCCCC1` (stereo not given), the growth inhibition was -4.95% (inactive).
For `COc1cccc(C2c3cc4c(cc3OC(C)(OC)C2C)OCO4)c1` (stereo not given), the growth inhibition was 21.4% (inactive).
With `CCOC(=O)N(CCCl)C(=O)C(C)C` the growth inhibition was -10.6% (inactive).
For `ClC(Cl)(Cl)C1CCC2CCCC21` (stereo not given), the growth inhibition was -3.45% (inactive).
With `Fc1ccc(NC(=S)Nc2ccc(F)cc2)cc1` the growth inhibition was -10.7% (inactive).
For `O=C1/C(=C/c2ccc3c(c2)OCO3)CC/C1=C\c1ccc2c(c1)OCO2`, the growth inhibition was -19.7% (inactive).
With `Cc1ccc(S(=O)(=O)N/N=C(\C(=N/OCc2ccccc2)c2ccccc2)c2ccccc2)cc1` the growth inhibition was 27.6% (inactive).
With `CCCc1nc(N)nc(C(=O)Nc2cccc(C(F)(F)F)c2)c1CC` the growth inhibition was 5.1% (inactive).
With `CCN(CC)CCOC(=O)c1noc2cc([N+](=O)[O-])ccc12` the growth inhibition was -1.25% (inactive).
For `C#CCOC(=O)C(N)CS` (stereo not given), the growth inhibition was -13.6% (inactive).
In the case of `COC(=O)c1cc(=O)[nH]c(=O)[nH]1`, the growth inhibition is reported as -15.8% (inactive).
In the case of `CC1(C)CC(=O)C(/C=N/C(N)=S)=C(O)C1`, the growth inhibition is reported as -13.8% (inactive).
In the case of `COc1ccc(/C=C/C(=O)O)cc1OC`, the growth inhibition is reported as 11.7% (inactive).
For `CCC(C(=O)NC1c2ccccc2Oc2ccccc21)c1ccccc1` (stereo not given), the growth inhibition was 0.55% (inactive).
For `O=C(O)C(=Cc1cccc2ccc3ccccc3c12)C(=O)O`, the growth inhibition was -4.8% (inactive).
In the case of `CCC(=O)NN(C(C)=O)c1ccccc1`, the growth inhibition is reported as 6.4% (inactive).
With `COC(=O)C1CSCN1` (stereo not given) the growth inhibition was -26.9% (inactive).
In the case of `COc1cc(CNC(=O)NCCCl)cc(OC)c1OC`, the growth inhibition is reported as -3.2% (inactive).
For `NC(=O)c1ccccc1NC(=O)C(=O)Cc1nc2ccccc2[nH]c1=O`, the growth inhibition was 11.7% (inactive).
With `CCCOC(=O)/C=C(\Cl)C(=O)OCCC` the growth inhibition was 0.65% (inactive).
With `CC1(C)C2CC=C(CCO)C1C2` (stereo not given) the growth inhibition was 2.05% (inactive).
In the case of `CC(=O)N1Cc2ncnc(N)c2C1`, the growth inhibition is reported as -20.7% (inactive).
For `CC(C)(C)NC(=O)Nc1nccs1`, the growth inhibition was -6.2% (inactive).
For `CCCCCc1cc[n+](CC(=O)c2ccccc2)cc1`, the growth inhibition was -12.1% (inactive).
With `Cn1c(N)c(N=O)c(=O)n(C)c1=O` the growth inhibition was -1.6% (inactive).
For `O=S(=O)(O)c1cc(N=Nc2cc(S(=O)(=O)O)c3ccccc3c2O)ccc1/C=C/c1ccc(N=Nc2cc(S(=O)(=O)O)c3ccccc3c2O)cc1S(=O)(=O)O`, the growth inhibition was 17.6% (inactive).
With `Cc1ccc2c(ccc3ccccc32)n1` the growth inhibition was 60% (inactive).
With `Cc1cc(Cl)nc(Nc2ccccc2)n1` the growth inhibition was 3.8% (inactive).

From PubChem BioAssay (NCI)
